From PubChem BioAssay (NCATS)
Values joined by “and” are separate entries in the source; they are usually repeats but may differ in a detail not shown here. Equal values may be shown once. Inconclusive results are not listed. Active and inactive are the calls of the source. Unless noted, calls follow the shape of the full dose curve.

Columns and labels:
[1] = biological target: Estrogen receptor (Homo sapiens) (UniProt P03372); experiment: qHTS assay for small molecule antagonists of estrogen receptor alpha signaling (AID 588513; active = well fitted curve in the direction sought with a large enough effect in the signal ratio, with a control signal flat, not every such curve was filed as active; the % refers to the signal ratio; also: % is scaled to controls: 0 for no effect and ±100 for the full control effect)
How it was run: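 ER-alpha-UAS-bla GripTite HEK 293 cells in medium with 2% charcoal/dextran-treated FBS were preincubated 4 h at 37 C, dosed with compound (1:2 titration), stimulated with 0.5nM 17-beta-estradiol for 18 h, then read by CCF4 beta-lactamase fluorescence.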

[2] = biological target: Estrogen receptor (Homo sapiens) (UniProt P03372); experiment: qHTS assay for small molecule agonists of estrogen receptor alpha signaling (AID 588514);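 also: 0% = vehicle only and 100% = reference agonist; nearly all actives have a fitted effect of over 70% in size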
How it was run: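 Fluorescence from CCF4 cleavage reports ER-alpha-driven beta-lactamase expression in HEK 293 cells treated 18 hrs at 37 C. Data normalized to 17-beta-estradiol (20 nM) and DMSO, fitted to Hill equation.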

[3] = biological target: Androgen receptor (Homo sapiens) (UniProt P10275); experiment: qHTS assay for small molecule agonists of androgen receptor signaling (AID 588515; active = well fitted curve in the direction sought with a large enough effect in the signal ratio, with a control signal flat; the % refers to the signal ratio; also: % is scaled to controls: 0 for no effect and ±100 for the full control effect); conditions: AR-UAS-bla HEK293, beta-lactamase ratio, agonist 16 h; stronger effect = higher value
How it was run: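 Stimulation of an AR-responsive β-lactamase reporter in GripTite HEK293 cells was measured after 16 h compound exposure at 37 °C, via CCF4 fluorescence after 2 h RT. EC50 from Hill fits, normalized to R1881 at 30 nM.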

[4] = biological target: Androgen receptor (Homo sapiens) (UniProt P10275); experiment: qHTS assay for small molecule antagonists of androgen receptor signaling (AID 588516; active = well fitted curve in the direction sought with a large enough effect in the signal ratio, with a control signal flat, not every such curve was filed as active; the % refers to the signal ratio; also: % is scaled to controls: 0 for no effect and ±100 for the full control effect)
How it was run: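 AR-UAS-bla-GripTite HEK 293 cells (2000/well, 5 h at 37 C) received compound titrations, then R1881 at 10 nM final; after 16 h at 37 C, CCF4 dye 2 h RT, beta-lactamase fluorescence read; IC50 from Hill fits.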

[5] = biological target: Bile acid receptor (Homo sapiens) (UniProt Q96RI1); experiment: qHTS assay for small molecule antagonists of farnesoid X receptor signaling (AID 588526); also: % is scaled to controls: 0 for no effect and ±100 for the full control effect
How it was run: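 Antagonist mode: titrated compounds tested against chenodeoxycholic acid stimulation (normalized to 50 uM CDCA and DMSO) in GeneBLAzer HEK293T cells for 16 h. Beta-lactamase read by CCF4 fluorescence; IC50 from Hill fits.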

[6] = qHTS assay for small molecule antagonists of peroxisome proliferator-activated receptor delta signaling (AID 588535); conditions: HEK293T PPARd-UAS-bla, beta-lactamase FRET ratio, 18 h; 460 nm channel;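 also: cells co-treated with a PPAR-delta agonist as stimulator during compound exposure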
How it was run: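 Beta-lactamase reporter read-out (405 nm excitation, 460/530 nm emission) after CCF4 loading for 2 hrs at RT. HEK293T PPAR-delta-UAS-bla cells, 2% charcoal/dextran FBS, compounds for 18 hrs at 37 C. Hill fit gave IC50 and efficacy.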

[7] = qHTS assay for small molecule agonists of retinoid X receptor alpha signaling (AID 588544); conditions: HEK293T RXRa-UAS-bla, beta-lactamase reporter, 18 h; 530 nm emission;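 as to activation: 0% = DMSO basal wells and 100% = reference agonist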
[8] = biological target: Retinoic acid receptor RXR-alpha (Homo sapiens) (UniProt P19793); experiment: as above
[9] = biological target: Thyroid hormone receptor beta (Homo sapiens) (UniProt P10828); experiment: qHTS assay for small molecule agonists of thyroid hormone receptor beta signaling (AID 588545)
How it was run: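 Agonist activity was read as beta-lactamase CCF4 fluorescence (405 ex, 460/530 em), scaled between DMSO (0%) and 10 nM T3 (100%), then Hill-fitted for EC50 and efficacy. HEK 293 TR-UAS-bla cells in 2% charcoal/dextran FBS medium were exposed 18 h at 37 C.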

[10] = qHTS assay for small molecule antagonists of retinoid X receptor alpha signaling (AID 588546; active = well fitted inhibition curve with a large enough effect in the signal ratio, with a control signal flat, not every such curve was filed as active; the % refers to the signal ratio); conditions: HEK293T RXRa-UAS-bla, beta-lactamase ratio, antagonist mode; measured here: W530 green channel, cytotoxicity proxy
How it was run: (§1)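 Beta-lactamase reporter inhibition, read as CCF4 fluorescence ratio (ex 405, em 460/530 nm) after 2 h at RT. HEK293T UAS-bla cells, 2500/well, were stimulated with 9-cis-RA at 500 or 100 nM final alongside test compound for 18 h at 37 C.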

[11] = biological target: Retinoic acid receptor RXR-alpha (Homo sapiens) (UniProt P19793); experiment: as above; conditions: HEK293T RXRa-UAS-bla, beta-lactamase ratio, antagonist mode
How it was run: as §1

[12] = biological target: Thyroid hormone receptor beta (Homo sapiens) (UniProt P10828); experiment: qHTS assay for small molecule antagonists of thyroid hormone receptor beta signaling (AID 588547; active = well fitted inhibition curve with a large enough effect in the signal ratio, with a control signal flat, not every such curve was filed as active; the % refers to the signal ratio); conditions: TR-UAS-bla HEK293, beta-lactamase ratio, antagonist mode, 18 h
How it was run: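 TR-UAS-bla GripTite HEK293 cells in 2% charcoal/dextran FBS medium; compounds 0.59 nM to 92 uM with T3 at 0.4nM final, 18 h at 37 C. Beta-lactamase read by CCF4 fluorescence (460/530 nm); Hill fits gave IC50 and efficacy.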

[13] = biological target: Voltage-gated inwardly rectifying potassium channel KCNH2 (Homo sapiens) (UniProt Q12809); experiment: qHTS Assay for Small Molecule Inhibitors of the Human hERG Channel Activity (AID 588834; active = well fitted curve in the direction sought with a large enough effect; an effect the other way counts as inactive or inconclusive;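 also: lower thallium flux fluorescence means stronger hERG block; nearly all actives have a fitted effect of over 50% in size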; also: potency is read from the fitted curve at half-maximal effect)
How it was run: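 In hERG-transduced U2OS cells, dye-loaded for 1 hr at room temperature in dark, test compounds incubated 10 min at 37 °C before thallium stimulation. AC50 values derived by Hill modelling of concentration-response.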

[14] = biological target: Luciferin 4-monooxygenase (Photinus pyralis) (UniProt P08659); experiment: Biochemical firefly luciferase enzyme assay for NPC (AID 624030; active = well fitted curve in the direction sought with a large enough effect; an effect the other way counts as inactive or inconclusive;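 also: purified P. pyralis luciferase at 10 nM with luciferin and ATP substrate; series mostly up to about 59 µM; 0% = DMSO and -100% = full luciferase inhibition by PTC124 control; nearly all actives have a fitted effect of over 70% in size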)
How it was run: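 Purified P. pyralis luciferase at 10 nM in 50 mM Tris Acetate (final), luminescence read within 5 minutes of enzyme addition to compounds. Activity normalised to PTC124 versus DMSO; concentration-response curves classed by r2, magnitude and activity.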

[15] = S16 Schwann cell viability assay (CellTiter-Glo assay) (AID 624031; active = well fitted curve in the direction sought with a large enough effect; an effect the other way counts as inactive or inconclusive;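 also: cellular ATP luminescence as a viability measure; series mostly up to about 58 µM; plate controls were DMSO-treated cells for no effect and cell-free wells for full effect; nearly all actives have a fitted effect of over 70% in size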)
How it was run: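 CellTiter-Glo ATP luminescence counter-screen in untransfected S16 rat Schwann cells, 24h compound exposure at 37 degree Celsius after overnight seeding (500-750 cells/well); response scaled between cell-free wells and DMSO (0% activity), curves classed by r2 and magnitude.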

[16] = biological target: Peroxisome proliferator-activated receptor gamma (Homo sapiens) (UniProt P37231); experiment: qHTS assay for small molecule agonists of peroxisome proliferator-activated receptor gamma signaling (AID 588536; active = well fitted curve in the direction sought with a large enough effect in the signal ratio, with a control signal flat, not every such curve was filed as active; the % refers to the signal ratio;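 also: 0% = DMSO basal wells and 100% = rosiglitazone at 2 µM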)
How it was run: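 Using GeneBLAzer HEK293 cells, response was quantified by CCF4 fluorescence and normalized between basal DMSO (0%) and rosiglitazone 2 uM (100%); curves yielded half-maximal stimulation concentration and efficacy.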

[17] = biological target: Peroxisome proliferator-activated receptor gamma (Homo sapiens) (UniProt P37231); experiment: qHTS assay for small molecule antagonists of peroxisome proliferator-activated receptor gamma signaling (AID 588537; active = well fitted inhibition curve with a large enough effect in the signal ratio, with a control signal flat, not every such curve was filed as active; the % refers to the signal ratio; also: potency is read from the fitted curve at half-maximal effect)
How it was run: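 Read-out: CCF4 fluorescence (ex 405, em 460/530 nm) after 2 h at RT. Cells were HEK293 carrying a UAS-bla reporter and treated 16 h at 37 C with compound plus rosiglitazone (50 nM final). Normalized to rosiglitazone and DMSO.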

[18] = biological target: Vitamin D3 receptor (Homo sapiens) (UniProt P11473); experiment: qHTS assay for small molecule antagonists of vitamin D receptor signaling (AID 588541)
How it was run: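 VDR-UAS-bla HEK293T cells in 2% charcoal-stripped FBS were stimulated with 1-alpha,25-dihydroxyvitamin D3 (3 nM final) plus compound for 16 h at 37 C. The beta-lactamase CCF4 readout was normalized to 50 nM agonist and DMSO, and Hill fits gave IC50.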

[19] = biological target: Vitamin D3 receptor (Homo sapiens) (UniProt P11473); experiment: qHTS assay for small molecule agonists of vitamin D receptor signaling (AID 588543);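 also: 0% = DMSO basal and 100% = reference agonist control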
How it was run: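 GeneBLAzer VDR-UAS-bla HEK293T cells in 2% charcoal-stripped FBS medium were dosed with compound titrations for 16 h at 37 °C; CCF4 β-lactamase readout (405 nm ex, 460/530 nm em). EC50 and efficacy from Hill fits, normalized to 50 nM calcitriol (100%) and DMSO (0%).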

[20] = biological target: Glucocorticoid receptor (Homo sapiens) (UniProt P04150); experiment: qHTS assay for small molecule antagonists of glucocorticoid receptor signaling (AID 588533; active = well fitted inhibition curve with a large enough effect in the signal ratio, with a control signal flat, not every such curve was filed as active; the % refers to the signal ratio; also: % is scaled to controls: 0 for no effect and ±100 for the full control effect)
How it was run: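 Antagonist-mode qHTS: compound titrations added to GRE-bla HeLa cells, then dexamethasone 2 nM final; 18 h, 37 C. CCF4 FRET fluorescence normalized to dexamethasone and DMSO; IC50 from Hill fit.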

Vitamin D3 receptor (Homo sapiens), sequence (P11473 whole entry, looked up): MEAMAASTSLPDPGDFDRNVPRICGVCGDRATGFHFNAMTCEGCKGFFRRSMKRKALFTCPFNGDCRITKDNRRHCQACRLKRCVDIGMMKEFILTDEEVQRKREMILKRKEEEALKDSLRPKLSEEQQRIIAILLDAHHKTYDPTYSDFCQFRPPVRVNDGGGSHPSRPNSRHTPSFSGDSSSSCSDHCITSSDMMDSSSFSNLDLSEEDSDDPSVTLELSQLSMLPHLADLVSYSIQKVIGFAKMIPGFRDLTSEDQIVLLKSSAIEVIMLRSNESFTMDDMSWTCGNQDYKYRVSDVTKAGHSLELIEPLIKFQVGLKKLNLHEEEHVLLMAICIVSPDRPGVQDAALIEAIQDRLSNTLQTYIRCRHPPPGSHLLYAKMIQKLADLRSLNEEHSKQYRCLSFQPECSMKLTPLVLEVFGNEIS
Luciferin 4-monooxygenase (Photinus pyralis), sequence (P08659 whole entry, looked up): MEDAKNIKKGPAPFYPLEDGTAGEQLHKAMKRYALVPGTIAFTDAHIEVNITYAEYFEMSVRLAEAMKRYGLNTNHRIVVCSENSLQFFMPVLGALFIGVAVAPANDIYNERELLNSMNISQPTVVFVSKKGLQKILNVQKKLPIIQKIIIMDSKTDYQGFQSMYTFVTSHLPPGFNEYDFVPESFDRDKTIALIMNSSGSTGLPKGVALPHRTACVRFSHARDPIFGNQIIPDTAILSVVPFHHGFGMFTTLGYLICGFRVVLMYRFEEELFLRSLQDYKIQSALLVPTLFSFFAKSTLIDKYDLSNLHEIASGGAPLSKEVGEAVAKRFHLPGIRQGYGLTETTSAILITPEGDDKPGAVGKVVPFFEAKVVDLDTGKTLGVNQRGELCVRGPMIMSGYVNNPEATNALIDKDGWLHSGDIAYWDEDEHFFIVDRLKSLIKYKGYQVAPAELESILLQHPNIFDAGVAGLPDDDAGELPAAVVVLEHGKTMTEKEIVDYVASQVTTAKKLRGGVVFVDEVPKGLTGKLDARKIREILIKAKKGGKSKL
Bile acid receptor (Homo sapiens), sequence (Q96RI1 whole entry, looked up): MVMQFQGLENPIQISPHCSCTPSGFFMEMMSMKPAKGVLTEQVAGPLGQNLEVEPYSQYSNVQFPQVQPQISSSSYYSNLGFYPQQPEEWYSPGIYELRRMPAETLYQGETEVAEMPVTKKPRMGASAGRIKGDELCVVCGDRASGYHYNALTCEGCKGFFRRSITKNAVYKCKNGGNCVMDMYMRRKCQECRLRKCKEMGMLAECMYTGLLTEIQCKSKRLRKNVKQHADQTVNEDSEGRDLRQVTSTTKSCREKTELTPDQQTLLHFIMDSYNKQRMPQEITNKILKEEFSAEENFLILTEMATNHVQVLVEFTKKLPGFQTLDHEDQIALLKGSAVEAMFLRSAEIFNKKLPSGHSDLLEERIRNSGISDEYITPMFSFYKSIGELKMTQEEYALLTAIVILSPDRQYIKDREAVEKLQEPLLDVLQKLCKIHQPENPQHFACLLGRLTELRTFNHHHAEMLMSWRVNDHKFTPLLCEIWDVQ
Thyroid hormone receptor beta (Homo sapiens), sequence (P10828 whole entry, looked up): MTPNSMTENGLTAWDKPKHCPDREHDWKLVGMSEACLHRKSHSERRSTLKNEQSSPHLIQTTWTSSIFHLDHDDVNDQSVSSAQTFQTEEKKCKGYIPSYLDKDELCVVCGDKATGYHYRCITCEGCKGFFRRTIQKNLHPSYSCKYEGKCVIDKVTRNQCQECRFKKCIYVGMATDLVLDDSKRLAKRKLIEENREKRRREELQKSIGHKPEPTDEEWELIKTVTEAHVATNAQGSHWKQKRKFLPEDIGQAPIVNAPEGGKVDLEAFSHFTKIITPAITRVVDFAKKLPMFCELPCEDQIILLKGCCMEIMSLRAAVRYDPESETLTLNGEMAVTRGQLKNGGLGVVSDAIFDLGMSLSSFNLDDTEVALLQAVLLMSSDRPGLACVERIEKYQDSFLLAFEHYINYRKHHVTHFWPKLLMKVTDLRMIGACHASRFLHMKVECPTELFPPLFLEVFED
Retinoic acid receptor RXR-alpha (Homo sapiens), sequence (P19793 whole entry, looked up): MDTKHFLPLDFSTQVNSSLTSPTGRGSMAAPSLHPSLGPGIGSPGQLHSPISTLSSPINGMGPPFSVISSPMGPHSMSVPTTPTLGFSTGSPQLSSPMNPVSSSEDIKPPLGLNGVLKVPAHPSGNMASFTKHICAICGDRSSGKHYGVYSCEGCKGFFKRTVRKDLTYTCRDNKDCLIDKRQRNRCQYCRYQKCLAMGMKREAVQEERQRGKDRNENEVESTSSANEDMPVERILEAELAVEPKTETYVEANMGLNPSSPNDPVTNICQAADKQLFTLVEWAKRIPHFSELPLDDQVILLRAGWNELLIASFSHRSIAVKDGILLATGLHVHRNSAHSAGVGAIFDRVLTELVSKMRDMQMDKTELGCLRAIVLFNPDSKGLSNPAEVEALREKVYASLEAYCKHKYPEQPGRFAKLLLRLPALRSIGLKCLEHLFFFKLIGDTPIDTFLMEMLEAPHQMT
Voltage-gated inwardly rectifying potassium channel KCNH2 (Homo sapiens), sequence (Q12809 whole entry, looked up): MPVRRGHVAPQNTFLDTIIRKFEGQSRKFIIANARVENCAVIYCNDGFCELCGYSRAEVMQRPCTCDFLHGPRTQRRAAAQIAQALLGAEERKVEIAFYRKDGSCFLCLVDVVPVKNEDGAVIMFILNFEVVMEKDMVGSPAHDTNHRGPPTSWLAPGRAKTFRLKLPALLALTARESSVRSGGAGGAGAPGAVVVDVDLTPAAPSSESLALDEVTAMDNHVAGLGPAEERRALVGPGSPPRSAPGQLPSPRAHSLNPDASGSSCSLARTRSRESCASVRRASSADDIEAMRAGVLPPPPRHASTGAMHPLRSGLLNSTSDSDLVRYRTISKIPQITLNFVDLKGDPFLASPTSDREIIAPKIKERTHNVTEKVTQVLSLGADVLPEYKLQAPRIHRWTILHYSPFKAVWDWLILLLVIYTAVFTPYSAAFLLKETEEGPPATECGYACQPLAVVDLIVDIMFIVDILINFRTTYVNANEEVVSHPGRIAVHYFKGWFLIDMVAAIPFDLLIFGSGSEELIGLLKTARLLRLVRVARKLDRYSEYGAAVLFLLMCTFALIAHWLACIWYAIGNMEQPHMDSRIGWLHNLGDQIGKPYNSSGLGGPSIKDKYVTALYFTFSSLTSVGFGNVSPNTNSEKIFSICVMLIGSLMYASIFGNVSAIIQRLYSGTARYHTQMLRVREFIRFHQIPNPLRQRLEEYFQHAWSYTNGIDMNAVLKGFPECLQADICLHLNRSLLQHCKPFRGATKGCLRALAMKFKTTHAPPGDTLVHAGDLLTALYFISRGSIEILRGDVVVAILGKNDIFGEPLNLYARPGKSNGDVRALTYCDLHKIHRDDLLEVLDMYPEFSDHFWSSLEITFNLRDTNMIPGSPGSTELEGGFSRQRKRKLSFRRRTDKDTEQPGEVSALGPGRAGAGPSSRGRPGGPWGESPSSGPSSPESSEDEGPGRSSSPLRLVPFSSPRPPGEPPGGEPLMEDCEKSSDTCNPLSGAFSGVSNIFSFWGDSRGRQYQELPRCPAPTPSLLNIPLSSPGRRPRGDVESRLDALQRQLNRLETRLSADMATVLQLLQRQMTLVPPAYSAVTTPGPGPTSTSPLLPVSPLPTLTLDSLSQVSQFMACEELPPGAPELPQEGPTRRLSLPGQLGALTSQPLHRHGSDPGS
Estrogen receptor (Homo sapiens), sequence (P03372 whole entry, looked up): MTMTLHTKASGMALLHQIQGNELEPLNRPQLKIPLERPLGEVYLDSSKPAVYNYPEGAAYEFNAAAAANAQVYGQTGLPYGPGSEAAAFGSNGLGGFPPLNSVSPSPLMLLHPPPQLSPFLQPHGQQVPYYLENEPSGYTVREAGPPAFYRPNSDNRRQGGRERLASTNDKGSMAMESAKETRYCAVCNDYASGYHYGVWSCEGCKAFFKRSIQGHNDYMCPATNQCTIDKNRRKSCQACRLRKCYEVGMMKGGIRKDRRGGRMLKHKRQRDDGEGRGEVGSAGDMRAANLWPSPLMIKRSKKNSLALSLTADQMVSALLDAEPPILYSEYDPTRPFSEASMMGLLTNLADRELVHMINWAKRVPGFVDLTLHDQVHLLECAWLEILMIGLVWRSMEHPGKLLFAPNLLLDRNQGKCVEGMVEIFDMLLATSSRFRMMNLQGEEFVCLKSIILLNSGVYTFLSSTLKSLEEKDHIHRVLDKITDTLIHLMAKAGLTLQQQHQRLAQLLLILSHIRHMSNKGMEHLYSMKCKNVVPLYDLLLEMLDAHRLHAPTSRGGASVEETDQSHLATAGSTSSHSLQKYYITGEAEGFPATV
Peroxisome proliferator-activated receptor gamma (Homo sapiens), sequence (P37231 whole entry, looked up): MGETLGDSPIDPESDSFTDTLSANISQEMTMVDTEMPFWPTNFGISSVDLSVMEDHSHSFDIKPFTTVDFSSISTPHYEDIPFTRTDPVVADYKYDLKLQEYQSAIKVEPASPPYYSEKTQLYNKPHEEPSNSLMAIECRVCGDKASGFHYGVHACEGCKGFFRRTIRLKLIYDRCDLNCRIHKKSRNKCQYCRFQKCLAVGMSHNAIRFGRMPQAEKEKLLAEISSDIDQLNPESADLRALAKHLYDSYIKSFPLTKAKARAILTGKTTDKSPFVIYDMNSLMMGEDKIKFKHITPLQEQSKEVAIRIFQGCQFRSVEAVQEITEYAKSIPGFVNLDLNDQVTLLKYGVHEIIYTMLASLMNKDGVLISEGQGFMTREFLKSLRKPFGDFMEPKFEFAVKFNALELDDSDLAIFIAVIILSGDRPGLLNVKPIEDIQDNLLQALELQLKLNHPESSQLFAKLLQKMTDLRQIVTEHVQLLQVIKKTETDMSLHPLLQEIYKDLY

Cc1ccc(C)c(OCCCC(C)(C)C(=O)O)c1
26.9% and -2.09%: max response [7]
inactive: outcome [1] | outcome [2] | activation [3] 4.9% and 2.29% | outcome [4] | outcome [5] | outcome [8] | outcome [9] | max response [11] 1.18% and -8.41% | activity change % (negative = inhibition) [12] -13.4% and -13.2% | Potency [13] | Potency [14] | Potency [15]
4.23% and -4.48%: max response [10]
34%: max response [6]

N[C@@H](Cc1cc(I)c(Oc2cc(I)c(O)c(I)c2)c(I)c1)C(=O)O
inactive: outcome [16] | outcome [18] | outcome [19] | outcome [8] | Potency [13] | Potency [14]
active: Potency [17] 39.8 µM
-7.79%: max response [7]

NC(=NCc1ccccc1)NC(=O)c1nc(Cl)c(N)nc1N
active: Potency [13] 5.62 µM

CCCCc1ccc2nc(NC(=O)OC)[nH]c2c1
inactive: Potency [13]

NS(=O)(=O)c1cc(C(=O)O)c(NCc2ccco2)cc1Cl
-4.16% and 9.44%: max response [6]
inactive: outcome [1] | outcome [2] | outcome [16] | Potency [17] | outcome [18] | outcome [19] | outcome [9] | activity change % (negative = inhibition) [12] -7.01% and -13.6% | Potency [14]

CC1(C)NC(=O)N(c2ccc([N+](=O)[O-])c(C(F)(F)F)c2)C1=O
inactive: outcome [5] | outcome [16] | Potency [17] | outcome [18] | outcome [19] | outcome [8] | outcome [9] | max response [11] 1.48% | Potency [13] | Potency [14]
13.6%: max response [7]
-4.34%: max response [10]

Cc1cc(O)c2c(c1)C(=O)c1cc(O)cc(O)c1C2=O
inactive: outcome [9] | max response [11] -11.8% | activity change % (negative = inhibition) [12] -22%
1.07%: max response [10]

O=C1NC(=O)C(c2ccccc2[N+](=O)[O-])=C1Nc1ccc(O)c(Cl)c1
inactive: Potency [13]

Nc1nc(Cl)nc2c1ncn2[C@H]1C[C@H](O)[C@@H](CO)O1
5.76%: max response [10]
inactive: outcome [5] | outcome [20] | outcome [18] | outcome [19] | outcome [9] | max response [11] -2.35% | activity change % (negative = inhibition) [12] -1.32% | Potency [13]

O=c1c(O)c(-c2ccc(O)cc2O)oc2cc(O)cc(O)c12
active: Potency [13] 3.16 µM
inactive: outcome [5] | outcome [20] | outcome [16] | Potency [17] | outcome [18] | outcome [19] | outcome [9]

COc1c2occc2cc2ccc(=O)oc12
-1.38%: max response [7]
inactive: outcome [5] | outcome [20] | outcome [18] | outcome [19] | outcome [8] | outcome [9] | max response [11] 1.26% and 12.5% | activity change % (negative = inhibition) [12] 4.14% and -14.9% | Potency [13] | Potency [14]
0.567% and -6.27%: max response [10]
59.3%: max response [6]
